Source: PubChem BioAssay (NCI)
About 83,000 compounds went through this panel and 20% of them were active in at least one assay; those are over-represented in the sample as a whole.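 For each line, cells grew in 96-well plates with the test compound present at a single concentration for 48 hours.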 Unmarked numbers belong to inactive results. Activity calls are given as the source filed them. The calls were made as follows: active = growth percent below 10; inactive = the rest.

Tests used:
Experiment in all cases: NCI-60 one-dose screen, 48 h (100 = growth as untreated, 0 = no growth, -100 = all killed)
DU-145 prostate = conditions: 10 µM unless noted
K-562 leukemia = conditions: 10 µM unless noted
MALME-3M melanoma = conditions: 10 µM unless noted
MDA-MB-231 breast = conditions: 10 µM unless noted
RXF 393 renal = conditions: 10 µM unless noted
SF-268 CNS = conditions: 10 µM unless noted
SF-295 CNS = conditions: 10 µM unless noted
SF-539 CNS = conditions: 10 µM unless noted
UACC-257 melanoma = conditions: 10 µM unless noted
M14 melanoma = conditions: 10 µM unless noted
HCT-15 colon = conditions: 10 µM unless noted
HT29 colon = conditions: 10 µM unless noted
SNB-75 CNS = conditions: 10 µM unless noted
U251 CNS = conditions: 10 µM unless noted
PC-3 prostate = conditions: 10 µM unless noted
SK-MEL-5 melanoma = conditions: 10 µM unless noted
UACC-62 melanoma = conditions: 10 µM unless noted
LOX IMVI melanoma = conditions: 10 µM
SK-MEL-28 melanoma = conditions: 10 µM unless noted
SNB-19 CNS = conditions: 10 µM unless noted

Structure (SMILES)	growth (DU-145 prostate)	growth (K-562 leukemia)	growth (MALME-3M melanoma)	growth (MDA-MB-231 breast)	growth (RXF 393 renal)	growth (SF-268 CNS)	growth (SF-295 CNS) [%]	growth (SF-539 CNS)	growth (UACC-257 melanoma)	growth (M14 melanoma)	growth (HCT-15 colon)	growth (HT29 colon)	growth (SNB-75 CNS) [%]	growth (U251 CNS)	growth (PC-3 prostate)	growth (SK-MEL-5 melanoma)	growth (UACC-62 melanoma)	growth (LOX IMVI melanoma)	growth (SK-MEL-28 melanoma)	growth (SNB-19 CNS) [%]
CCOc1ccc(NC(=S)N2CCC(CCCC3CCN(C(=S)Nc4ccc(OCC)cc4)CC3)CC2)cc1	95.9%	61.5%	80.1%	92.4%	110%	83.1%	84.6	106%	83.1%	97.9%	84%	87.7%	80.3	95.1%	99%	42.2%	83.7%	95.5%	94.9%	
C=C1CC2(OC1=O)C(=O)N(C)c1ccc(I)cc12 (stereo not drawn)	-95.2% (active)	-50% (active)	-77.1% (active)	-2.19% (active)	-73.4% (active)	-75% (active)	55.4	-88.2% (active)	-69.3% (active)	-76.6% (active)	-53.7% (active)	-74.7% (active)	38.4	2.89% (active)	-76.6% (active)	-92% (active)	-61.2% (active)	-65.4% (active)	-93.6% (active)	
O=C(Nc1cccc(Cl)c1)c1ccc(Cl)cc1Cl	99.3%	90.9%	96.6%	97.9%	110%	96.2%	94.6	103%	99.7%	93.7%	96.3%	86.5%	84.7		82.2%	96.1%		98.5%	101%	96.9
CCOC(=O)c1cc(C)[nH]c(=O)c1C#N	113%	82.6%	123%	116%	98.1%	105%	93.5	95.6%	93%	102%	101%	105%	85.7	102%	80.7%	107%	104%	97.7%	112%	
O=C(OCC1CCCO1)c1ccc([N+](=O)[O-])cc1 (stereo not drawn)	113%	111%	106%	106%	102%	106%	102	102%	85.5%	101%	104%	108%	85.8	91.7%	88.4%	104%	99.8%	104%	108%	
O=C1C=Cc2ccccc2/C1=C/c1[nH]c(=O)[nH]c1O	54.5%	26%	23.5%	62.6%	34.2%	55.2%	28.9	17.6%	2.03% (active)	22.3%	59.7%	37.7%	31.9		27.4%		24%	48.8%	30.6%	34.1
O=C(CCCl)OCCOc1ccccc1	101%	93.2%	97.7%	111%	112%	94.6%	105	95.8%	110%	102%	105%	102%	96.1	99.9%		108%	108%	96.6%	107%	
Nc1ccc(F)cc1F	110%	107%	111%	93.7%	92.2%	109%	104	94.3%	111%	101%	108%	106%	97.1	106%	89.1%		100%	102%	92.7%	
N#C/C(=C\c1ccc2c(c1)OCO2)c1ccccc1	106%	21.4%	80.7%	66.8%	83.6%	86.4%	71.3	80%	85.8%	59%	49.4%	35.5%	76.2	55%	84.8%	54.6%	69.7%	78.3%	87.7%	
Cc1ccc2[nH]c3ccccc3c2c1	104%	89.8%	95.2%	111%	112%	103%	103	101%	104%	110%	79.6%	102%	98.4		89.1%		98.4%	97%	111%	105
O=C(O)CCCCCNC(=O)OCc1ccccc1	98%	124%	97.2%	102%	119%	100%	99.8	97.5%	112%	92.7%	103%	108%	74	94.9%	95.3%	111%	101%	104%	106%	
CCCCCCCCCc1ccc(OC(C)=O)cc1	103%	101%	103%	110%	111%	101%	96.6	92.8%	110%	99.5%	111%		99.4	97.9%	94.1%	103%	107%	104%	107%	103
CCOc1ccc(C(=O)NCC(C)C)cc1	110%	102%	101%	93.2%	108%	102%	99.5	94.4%	110%	97%	103%	106%	81.8	101%		101%	101%	97.2%	106%	
CC1CCC(C)(C)c2ccccc21 (stereo not drawn)	110%	115%	100%	94.6%	109%	104%	89.2	97.2%	100%	95.7%	101%	103%	82.9	99.2%	93.5%	95.8%	103%	98.6%	97.3%	
CC1(C)C2CCC1(C)C1(C2)OCCS1 (stereo not drawn)	103%	96.5%	94.6%	100%	96%	93.8%	92.2	94.1%	102%	113%	95.9%	110%	78.5	97%	92.4%	93.8%	87%	92.2%	102%	
CC(=O)OCC1CCC(COC(C)=O)CC1 (stereo not drawn)	102%	104%	104%	119%	106%	95.1%	99	104%	82.9%	111%	95%	68.6%	87.4	105%	111%	103%	97.7%	94%	102%	
